Reference: PubChem BioAssay (NCATS)
Inconclusive results are not listed. A number with no mark means an inactive call. The source made the active and inactive calls. The call rests on the fitted dose curve; in most records, active means well fitted cell-killing curve with a large enough effect; inconclusive means small, poorly fitted or top-dose-only effect, or effect the other way; inactive means no such curve, though single readings can be large or run the other way.
Potency means the concentration at half of the fitted maximal effect.

Experiment: qHTS of pediatric cancer cell lines to identify multiple opportunities for drug repurposing: Confirmatory screen for NB1643 cells (AID 1347109); further: nearly all actives have a fitted effect of over 45% in size
Conditions: NB1643 neuroblastoma cell viability; series mostly up to 45.9 µM
Description: Drug repurposing or repositioning has been offered as a strategy for drug development in oncology programs. This approach has special potential for childhood cancers and other rare or orphan diseases, where the expected return on new drug development has been a disincentive to pharmaceuticals.
In this project we exploit the poly-pharmacology of drugs to discover new indications via phenotypic screening of a panel of 19 well-characterized cell lines derived from solid tumors seen in children and adolescents. The goal is to identify approved drugs with previously unrecognized anticancer properties that has the potential to reveal new mechanisms and biological processes involved in carcinogenesis or drug resistance. We employed a titration-based paradigm (quantitative high-throughput screening or qHTS), where all compounds were tested at multiple concentrations for their effect on cell viability. Concentration-response curves (CRCs) were derived directly from the primary screen, and both potency and efficacy values were used to identify compounds with robust bioactivity profiles. We screened the NIH Chemical Genomics Center (NCGC) Pharmaceutical Collection (NPC) and Mechanism Interrogation Plate (MIPE) small molecule collections of approved and investigational compounds against these cell lines; and measured metabolically active cells after 48 hours of compound treatment as a proxy for cell viability.
Assay Submitter: Nathalia J. Martinez, National Center for Advancing Translational Sciences, National Institutes of Health, Rockville, MD, USA; email: natalia.martinez@nih.gov
[1] Shen, M et al. Quantitative high-throughput phenotypic screening of pediatric cancer cell lines identifies multiple opportunities for drug repurposing. Oncotarget 2017 Dec 19;9(4):4758-4772. PMID 29435139.
The cells were obtained from University of North Carolina (UNC), Pediatric Preclinical Testing Program (PPT), and Coriell Institute (CI).
qHTS cell viability assay:
Cells were assayed in growth media at a density of 500-1,000 cells/well. Five microliters of cells were dispensed into 1,536-well, white, solid-bottom, TC-treated plates (Greiner Bio One) using a multidrop dispenser and incubated at 37 degrees C, 5% CO2, under a humidified atmosphere for 5 hours. Twenty-three nanoliters of compounds and controls (neutral control DMSO or positive control bortezomib at final concentration of 2.3 µM) were subsequently transferred by Kalypsys pintool. For primary screens, the MIPE collection was tested at 11-point dilutions (final concentrations range from 0.78 nM to 46 µM) and the NPC collection at 8-point dilutions (final concentrations range from 0.59 nM to 46 µM). Compounds tested in follow-up screens were assayed at 11-point dilutions. Cells were incubated for 48 hours, followed by addition of 3 µL of CellTiter-Glo (Promega). After a 15 min incubation at room temperature, samples were analyzed for luminescence intensity using a ViewLux High-throughput CCD imager equipped with clear filters.
In the case of `CCCCCCCCCCCCOCCOCCOCCOCCOCCOCCOCCOCCOCCO`, the Potency is reported as “inactive”. In the case of `Nc1nc(Cl)nc2c1ncn2[C@@H]1O[C@H](CO)[C@@H](O)[C@@H]1F`, the Potency is reported as 1470 nM (active). In the case of `C[C@@]12C(=O)OC(=O)[C@]1(C)C1CCC2O1`, the Potency is reported as 2930 nM (active). For `NC(N)=NN=C(/C=C/c1ccc([N+](=O)[O-])o1)/C=C/c1ccc([N+](=O)[O-])o1`, the Potency was 1170 nM (active). In the case of `CCCCCCCCCCC[C@@H](C[C@@H]1OC(=O)[C@H]1CCCCCC)OC(=O)[C@H](CC(C)C)NC=O`, the Potency is reported as “inactive”. For `CCN1/C(=C/C=C/c2sc3ccccc3[n+]2CC)Sc2ccccc21`, the Potency was 1310 nM (active). For `C[C@H]1O[C@@H](O[C@H]2CC[C@@]3(C)[C@H](CC[C@@H]4[C@@H]3C[C@@H](O)[C@]3(C)[C@@H](C5=CC(=O)OC5)CC[C@]43O)C2)C[C@H](O)[C@@H]1O[C@H]1C[C@H](O)[C@H](O[C@H]2C[C@H](O)[C@H](O[C@@H]3O[C@H](CO)[C@@H](O)[C@H](O)[C@H]3O)[C@@H](C)O2)[C@@H](C)O1`, the Potency was 414 nM (active). In the case of `CCN[C@@H]1C[C@H](N)[C@@H](OC2OC(CN)=CCC2N)[C@H](O)[C@H]1O[C@H]1OC[C@](C)(O)[C@H](NC)[C@H]1O` (stereo partly drawn), the activity change, negative = cytotoxic is reported as 11.9% [at 0.556 µM]. For `CCN(CC)CCOc1ccc2c(c1)C(=O)c1cc(OCCN(CC)CC)ccc1-2`, the Potency was 18500 nM (active). With `O=[N+]([O-])c1ccc(/C=N\O)o1` the Potency was “inactive”. With `C=C[C@@]1(C)CC(=O)[C@]2(O)[C@@]3(C)[C@@H](O)CCC(C)(C)[C@@H]3[C@H](O)[C@H](OC(C)=O)[C@@]2(C)O1` the Potency was “inactive”. In the case of `O=C(CCCN1CC=C(n2c(=O)[nH]c3ccccc32)CC1)c1ccc(F)cc1`, the Potency is reported as “inactive”. With `COc1ccc(C(=O)c2ccccc2)c(O)c1` the Potency was “inactive”.
